The values that follow come from PubChem BioAssay.

Activity calls are given as the source filed them.

Test system in the first test: not listed separately
Kind of test: forskolin-driven CRE-LacZ activity in PC12 – cell-based, CRE-LacZ reporter, forskolin-stimulated, primary screen (AID 1146).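 Further: PC12 cells with 6xCRE LacZ reporter stimulated by forskolin 10 µM; beta-galactosidase reporter signal reflecting CREB driven transcription.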 To be noted: luminescence, 4.5 h, higher = more signal, called active from +8 up or from −8 down.
As for `O=C1OCCC/C=C\[C@H]2OC34C=CCN(c5ccc6ccccc6c5)C(=O)[C@H]3N(CCCCCCO)C(=O)[C@@H]4C12` (stereo partly specified), the z-score is -0.677 (inactive).

Turning to `COc1ccc([C@H]2C[C@H]3C(Br)=C[C@@H]2C(=O)[C@]32CO2)cc1`, the z-score was 0.357 (inactive).

As for `COCCOC(=O)N1C(=O)[C@@]2(c3cc(C#CCCO)ccc31)[C@H](c1ccc(OCCO)cc1)N1[C@H](c3ccccc3)[C@H](c3ccccc3)OC(=O)[C@H]1[C@@H]2C(=O)N1CCN(c2ncccn2)CC1`, the z-score is 0.653 (inactive).

Turning to `Cc1ccc(C(C)CC(O)C2C=CC3C(=O)N(C)C(=O)C3N2NC(=O)OC(C)(C)C)o1` (stereo unspecified), the z-score is -0.0179 (inactive).

Take `C=CC[C@@]1(C(=O)N(C)C)N=C(c2ccc(OCCCO)cc2)O[C@@H]1c1ccccc1N=[N+]=[N-]`: the z-score is -0.825 (inactive).

`COCCOC(=O)N1C(=O)[C@@]2(c3cc(C#CCCO)ccc31)[C@H](C(=O)Nc1nc3ccccc3s1)[C@H]1C(=O)O[C@H](c3ccccc3)[C@H](c3ccccc3)N1[C@@H]2c1ccc(OCCO)cc1`: the z-score is -0.432 (inactive).

For the molecule `O=C(c1ccccc1)N1Cc2ccccc2[C@@H]2OC(c3ccc(OCCCO)cc3)=N[C@]2(Cc2ccccc2)C1=O`, the z-score was 0.715 (inactive).

Take `NCCCCCNC(=O)[C@@H]1C[C@@H]2C(=O)N[C@@H](Cc3ccccc3)C(=O)N2[C@@H]1c1cccc(OCCO)c1`: the z-score was 0.201 (inactive).

Consider `COc1ccc([C@H]2OC[C@@H]3CC4(CC=CC4)C(=O)N32)cc1`, for which the z-score was 0.249 (inactive).

As to `CN1C(=O)C2C=CC(C(O)Cc3ccccc3)N(Nc3ccccc3)C2C1=O` (stereo unspecified), the z-score is 0.0426 (inactive).

For the molecule `[N-]=[N+]=NCc1ccccc1[C@@H]1OC(c2ccc(OCCCO)cc2)=N[C@]1(Cc1ccccc1N=[N+]=[N-])C(=O)N1CCOCC1`, the z-score is -0.514 (inactive).

For `COc1ccc(CCNC(=O)[C@@]2(Sc3ccc(C)cc3)CC(=O)N(C3CCCCC3)[C@@H]2c2ccc(CO)cc2I)cc1`, the z-score was 1.19 (inactive).

On to `[N-]=[N+]=NCc1ccccc1[C@@H]1OC(c2ccc(OCCCO)cc2)=N[C@]1(CCS(=O)(=O)c1ccccc1)C(=O)NCc1ccccc1`, for which the z-score is -1.66 (inactive).

Consider `O=C1OCC=C[C@H]2OC34C=CCN(CCN5CCOCC5)C(=O)[C@H]3N(CCCO)C(=O)[C@@H]4[C@@H]12` (stereo partly specified), for which the z-score was 1.5 (inactive).

With `CCc1oc(CC[C@@H](CO)NC(=O)NCCn2cc(C3(O)CCCCC3)nn2)c(C(=O)OC)c1C(=O)OC`, the z-score was 1.01 (inactive).

On to `COC(=O)[C@@]1(Cc2ccc(F)cc2)[C@H]2c3cc(C(=O)N(C)C)n(Cc4nc5ccccc5[nH]4)c3C[C@H]2CN1C(=O)c1ccccc1`, for which the z-score was 0.678 (inactive).

With `COc1ccc(CCN2C(=O)[C@@]3(c4ccc([N+](=O)[O-])cc4)CC(=O)N(C4CCCCC4)[C@@H]3c3ccc(CO)cc32)cc1`, the z-score is 0.86 (inactive).

Consider `O=C(O)[C@@]1(CCS(=O)(=O)c2ccccc2)COC(c2ccc(OCCCO)cc2)=N1`, for which the z-score was -0.298 (inactive).

Take `CC(C)C[C@@H]1NC(=O)[C@H]2C[C@@H](C(=O)NCCCCCCN)[C@@H](c3ccc(O)cc3)N2C1=O`: the z-score was 1.08 (inactive).

As to `CCCC[C@H]1OB(O)C[C@H]2C1=C(COc1ccccc1)C[C@H]1C(=O)N(C)C(=O)[C@H]12`, the z-score was 0.899 (inactive).

Turning to `O=C1O[C@H](c2ccccc2)[C@H](c2ccccc2)N2[C@H]1[C@@H](C(=O)N1CCN(c3ncccn3)CC1)[C@]1(C(=O)Nc3ccc(C#CC4=CCCCC4)cc31)[C@H]2c1ccc(O)cc1`, the z-score was -0.196 (inactive).

As to `C#CCN(CC=C(C)C)[C@H](CO)c1ccccc1`, the z-score was 0.979 (inactive).

Consider `Cc1ccc(S[C@]2(C(=O)NCCN3CCOCC3)CC(=O)N(Cc3ccccc3Cl)[C@@H]2c2ccc(CO)cc2)cc1`, for which the z-score was 1.1 (inactive).

On to `O=C1NC(=O)C2C1C=CC(C(O)Cc1ccccc1)N2Nc1ccc(Cl)cc1Cl` (stereo unspecified), for which the z-score was 0.115 (inactive).

Consider `C=CCOC(=O)[C@@H]1[C@H]2C(=O)O[C@H](c3ccccc3)[C@H](c3ccccc3)N2[C@H](c2ccc(OCCOC(=O)[C@@H]3C[C@@H]4C(=O)N5CCC[C@H]5C(=O)N4[C@@H]3c3ccc(O)cc3)cc2)[C@@]12C(=O)Nc1ccc(I)cc12`, for which the z-score is -1.75 (inactive).

For a further test, the target named is Streptavidin (Streptomyces avidinii) (UniProt P22629). Kind of test: compounds binding control protein streptavidin – biophysical, small-molecule microarray, 635/667 nm fluorescence, artefact control for SMM compound annotation, primary screen (AID 1147).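 Further: signal reflects streptavidin binding to arrayed compounds as a control protein.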 To be noted: higher = more signal.
Streptavidin (Streptomyces avidinii), sequence (P22629 whole entry, looked up): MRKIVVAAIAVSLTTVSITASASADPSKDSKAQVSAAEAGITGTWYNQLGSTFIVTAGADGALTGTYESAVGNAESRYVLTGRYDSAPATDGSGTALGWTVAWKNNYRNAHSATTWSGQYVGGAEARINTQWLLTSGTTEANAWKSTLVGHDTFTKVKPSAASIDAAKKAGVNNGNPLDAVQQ
For the molecule `C=C(C)C1C(=C)CN([C@H](CO)c2ccccc2)C1=O` (stereo partly specified), the composite z-score is -1.12.

On to `COc1ccc(C(O)C2C=CC3C(=O)N(c4ccccc4)C(=O)C3N2Nc2ccccc2F)cc1OCc1ccccc1` (stereo unspecified), for which the composite z-score amounted to 1.47.

`COCCCNC(=O)[C@@]1(Cc2ccccc2)N=C(c2ccc(OCCCO)cc2)O[C@H]1c1ccccc1` displayed a composite z-score of 2.34.

The molecule `CC(C)C(CO)N1C(=O)[C@@H]2[C@H]3C(=O)OCC=C[C@H]3OC23C=CCN(C(C)C)C(=O)[C@@H]13` (stereo partly specified) had a composite z-score of -0.629.

Regarding `[N-]=[N+]=Nc1ccccc1[C@H]1OC(c2ccc(OCCCO)cc2)=N[C@@]1(Cc1ccccc1)C(=O)O`, the composite z-score amounted to 0.365.

Take `Cc1ccc(S[C@]2(C(=O)NC(C)C)CC(=O)N(Cc3ccccc3Cl)[C@@H]2c2ccc(CO)cc2I)cc1`: the composite z-score is -0.265.

In turn, `CN(C)CCCCCCNC(=O)[C@@H]1C[C@@H]2C(=O)N[C@@H](CCCCN)C(=O)N2[C@@H]1c1cccc(OCCO)c1` came in with a composite z-score of 3.03.

Molecule `CC(C)(C)OC(=O)CC[C@]12N=C(c3ccc(OCCCO)cc3)O[C@H]1c1ccccc1N(CCS(=O)(=O)c1ccccc1)C2=O` had a composite z-score of 0.579.

Regarding `COCCn1c(C(=O)N2CCCC2)cc2c1C[C@H]1CN(C(=O)c3ccccc3)[C@@](Cc3ccc(F)cc3)(C(=O)OC)[C@@H]21`, the composite z-score turned out to be 1.8.

`CC1CC/C=C\[C@H]2OC34C=CCN(C(C)(C)C)C(=O)[C@H]3N(CCCCCCO)C(=O)[C@@H]4C2C(=O)O1` (stereo partly specified) registered a composite z-score of -0.727.

Take `COCCOC(=O)N1C(=O)[C@@]2(c3cc(C#Cc4ccc(OC)cc4)ccc31)[C@H](C(N)=O)[C@H]1C(=O)O[C@H](c3ccccc3)[C@H](c3ccccc3)N1[C@@H]2c1ccccc1OCCO`: the composite z-score was determined as 0.784.

In turn, `O=C1OCCC/C=C\[C@H]2OC34C=CCN(c5ccc6ccccc6c5)C(=O)[C@H]3N(CCCCCCO)C(=O)[C@@H]4C12` (stereo partly specified) gave a composite z-score of -1.1.

In turn, `COc1ccc([C@H]2C[C@H]3C(Br)=C[C@@H]2C(=O)[C@]32CO2)cc1` came in with a composite z-score of 0.256.

In turn, `COCCOC(=O)N1C(=O)[C@@]2(c3cc(C#CCCO)ccc31)[C@H](c1ccc(OCCO)cc1)N1[C@H](c3ccccc3)[C@H](c3ccccc3)OC(=O)[C@H]1[C@@H]2C(=O)N1CCN(c2ncccn2)CC1` displayed a composite z-score of 0.782.

`Cc1ccc(C(C)CC(O)C2C=CC3C(=O)N(C)C(=O)C3N2NC(=O)OC(C)(C)C)o1` (stereo unspecified) gave a composite z-score of 1.22.

On to `C=CC[C@@]1(C(=O)N(C)C)N=C(c2ccc(OCCCO)cc2)O[C@@H]1c1ccccc1N=[N+]=[N-]`, for which the composite z-score was determined as 1.28.

Molecule `COCCOC(=O)N1C(=O)[C@@]2(c3cc(C#CCCO)ccc31)[C@H](C(=O)Nc1nc3ccccc3s1)[C@H]1C(=O)O[C@H](c3ccccc3)[C@H](c3ccccc3)N1[C@@H]2c1ccc(OCCO)cc1` registered a composite z-score of 1.06.

The molecule `O=C(c1ccccc1)N1Cc2ccccc2[C@@H]2OC(c3ccc(OCCCO)cc3)=N[C@]2(Cc2ccccc2)C1=O` gave a composite z-score of 0.215.

`NCCCCCNC(=O)[C@@H]1C[C@@H]2C(=O)N[C@@H](Cc3ccccc3)C(=O)N2[C@@H]1c1cccc(OCCO)c1` returned a composite z-score of 0.44.

The molecule `COc1ccc([C@H]2OC[C@@H]3CC4(CC=CC4)C(=O)N32)cc1` yielded a composite z-score of 0.193.

Turning to `CN1C(=O)C2C=CC(C(O)Cc3ccccc3)N(Nc3ccccc3)C2C1=O` (stereo unspecified), the composite z-score was found to be 0.996.

Molecule `[N-]=[N+]=NCc1ccccc1[C@@H]1OC(c2ccc(OCCCO)cc2)=N[C@]1(Cc1ccccc1N=[N+]=[N-])C(=O)N1CCOCC1` had a composite z-score of 1.57.

Molecule `COc1ccc(CCNC(=O)[C@@]2(Sc3ccc(C)cc3)CC(=O)N(C3CCCCC3)[C@@H]2c2ccc(CO)cc2I)cc1` returned a composite z-score of 0.422.

In turn, `[N-]=[N+]=NCc1ccccc1[C@@H]1OC(c2ccc(OCCCO)cc2)=N[C@]1(CCS(=O)(=O)c1ccccc1)C(=O)NCc1ccccc1` yielded a composite z-score of 1.09.

For `O=C1OCC=C[C@H]2OC34C=CCN(CCN5CCOCC5)C(=O)[C@H]3N(CCCO)C(=O)[C@@H]4[C@@H]12` (stereo partly specified), the composite z-score turned out to be 0.212.

For the molecule `CCc1oc(CC[C@@H](CO)NC(=O)NCCn2cc(C3(O)CCCCC3)nn2)c(C(=O)OC)c1C(=O)OC`, the composite z-score is -0.0709.

`COC(=O)[C@@]1(Cc2ccc(F)cc2)[C@H]2c3cc(C(=O)N(C)C)n(Cc4nc5ccccc5[nH]4)c3C[C@H]2CN1C(=O)c1ccccc1` had a composite z-score of 0.711.

`COc1ccc(CCN2C(=O)[C@@]3(c4ccc([N+](=O)[O-])cc4)CC(=O)N(C4CCCCC4)[C@@H]3c3ccc(CO)cc32)cc1` showed a composite z-score of -0.298.

Take `O=C(O)[C@@]1(CCS(=O)(=O)c2ccccc2)COC(c2ccc(OCCCO)cc2)=N1`: the composite z-score is -0.439.

For `CC(C)C[C@@H]1NC(=O)[C@H]2C[C@@H](C(=O)NCCCCCCN)[C@@H](c3ccc(O)cc3)N2C1=O`, the composite z-score was 0.569.

In the case of `CCCC[C@H]1OB(O)C[C@H]2C1=C(COc1ccccc1)C[C@H]1C(=O)N(C)C(=O)[C@H]12`, the composite z-score is -0.385.

`O=C1O[C@H](c2ccccc2)[C@H](c2ccccc2)N2[C@H]1[C@@H](C(=O)N1CCN(c3ncccn3)CC1)[C@]1(C(=O)Nc3ccc(C#CC4=CCCCC4)cc31)[C@H]2c1ccc(O)cc1` came in with a composite z-score of 1.08.

With `C#CCN(CC=C(C)C)[C@H](CO)c1ccccc1`, the composite z-score was 0.0089.

`Cc1ccc(S[C@]2(C(=O)NCCN3CCOCC3)CC(=O)N(Cc3ccccc3Cl)[C@@H]2c2ccc(CO)cc2)cc1` registered a composite z-score of -0.625.

The molecule `O=C1NC(=O)C2C1C=CC(C(O)Cc1ccccc1)N2Nc1ccc(Cl)cc1Cl` (stereo unspecified) returned a composite z-score of 0.889.

`C=CCOC(=O)[C@@H]1[C@H]2C(=O)O[C@H](c3ccccc3)[C@H](c3ccccc3)N2[C@H](c2ccc(OCCOC(=O)[C@@H]3C[C@@H]4C(=O)N5CCC[C@H]5C(=O)N4[C@@H]3c3ccc(O)cc3)cc2)[C@@]12C(=O)Nc1ccc(I)cc12` returned a composite z-score of 1.11.
